Screening results deposited in PubChem BioAssay by National Center for Advancing Translational Sciences (NCATS).
Cruzain Triton – cruzain (T. cruzi) inhibition with detergent | P25779 | purified cruzain, Z-FR-AMC fluorescence, 0.01% Triton | Potency, µM, actives largely listed as inhibitors | hit rate 0.43% among 200,000; further: nearly all actives have a fitted effect of over 40% in size
Target sequence (P25779 123-467 limits assumed): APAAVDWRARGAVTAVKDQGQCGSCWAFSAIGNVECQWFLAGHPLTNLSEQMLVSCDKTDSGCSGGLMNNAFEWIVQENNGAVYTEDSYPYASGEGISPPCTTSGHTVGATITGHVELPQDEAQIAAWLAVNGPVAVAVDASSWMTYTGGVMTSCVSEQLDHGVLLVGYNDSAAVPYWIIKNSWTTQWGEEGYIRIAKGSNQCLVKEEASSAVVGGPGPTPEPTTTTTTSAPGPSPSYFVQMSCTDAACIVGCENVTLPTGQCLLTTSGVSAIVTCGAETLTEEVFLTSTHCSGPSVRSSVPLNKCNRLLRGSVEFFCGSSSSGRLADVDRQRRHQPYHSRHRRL
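Detergent-containing run (0.01% Triton X-100) in acetate buffer pH 5.5 with 5 mM DTT: enzyme at 1.5 nM final, 15 min compound preincubation at room temperature, then 2 uM Z-FR-AMC substrate. Activity taken as 60 s fluorescence increase at 360/450 nm.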
Cruzain inh noDet – blocks cruzain activity in detergent-free assay | P25779 | purified cruzain, Z-FR-AMC fluorescence, no detergent | Potency, µM, usual class: inhibitors | hit rate 2.3% among 200,000 | AID 1476; further: nearly all actives have a fitted effect of over 40% in size
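Detergent-free condition (0.00005% Triton X-100) in acetate buffer pH 5.5 with DTT. 1.5 nM enzyme and compound were pre-mixed 15 min, then 2 uM Z-FR-AMC substrate added; reaction progress from fluorescence change between first and third reads (60 s).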
Papain inh – papain (Carica papaya) inhibition counter-screen. Potency, µM, most hits filed as inhibitors. shares compounds with Cruzain Triton. purified papain, Z-FR-AMC fluorescence cleavage. AID 2161. hit rate 41% among 410; further: nearly all actives have a fitted effect of over 35% in size
Numbers stand for hits; - = inactive; ? = inconclusive; . = no result shown. Rows were chosen to be rich in hits. Some 2.5% of all compounds tested hit in one or more screens of this group. The call rests on the fitted dose curve; in most records, active means well fitted curve in the direction sought with a large enough effect; inconclusive means small, poorly fitted or top-dose-only effect, or another doubt; inactive means no such curve, though single readings can be large; an effect the other way counts as inactive or inconclusive.

SMILES	Cruzain Triton	Cruzain inh noDet	Papain inh
O=C(NC1CCCC1)c1ccc2c(c1)N(Cc1ccccc1Cl)C(=O)c1ccccc1S2	-	?	.
Cc1ccc2nc3c(cc(C(=O)NCc4ccco4)c(=N)n3C(C)C)c(=O)n2c1	-	-	.
CC[C@@H](C)[C@H](NC(=O)OC(C)(C)C)c1nnc(S(=O)(=O)Cc2cc(C)ccc2C)o1	8.9µM	16µM	16µM
Cc1c(Cl)cccc1NC(=O)c1ccc2c(c1)nnn2C1CCCC1	-	-	.
O=C(NCCc1nc2ccccc2n1CCOc1ccc2ccccc2c1)C1CCCCC1	.	.	-
O=C(NC(=S)Nc1ccccc1N1CCOCC1)c1ccc(-c2cccc(Cl)c2)o1	-	?	.
Cc1nc2nc(CNC(=O)OC(C)(C)C)nn2c(C)c1CCC(=O)NCc1ccc(F)cc1	-	-	.
Cc1nc2ccc(S(=O)(=O)CCC(=O)Nc3ccc(Cl)cc3)cc2s1	-	-	.
CCc1ccc(NC(=O)Cn2c(SCc3ccc(C)cc3)nc3ccncc32)cc1	.	.	-
O=C(CNC(=O)C1CCCCC1)OCC(=O)c1ccc(C2CCCCC2)cc1	.	.	-
Cc1ccccc1CSc1ncc(CO)n1Cc1ccc(F)cc1	-	-	.
Cc1c(C)n(Cc2ccccc2)c2ccc(C(=O)NCc3ccco3)cc12	-	?	.
N#Cc1nc(N2CCCC2)nc(N(c2ccccc2)c2ccccc2)n1	.	.	2µM
COc1ccc(C(=O)Nc2ccccc2-c2nc3ccccc3s2)c(OC)c1	-	-	.
N#Cc1c2c(c(-c3ccco3)[nH]c1=O)CCCC2	-	-	.
Cc1ccc(C)c2nc(SCC(=O)NCc3cccs3)c(C#N)cc12	-	-	.
COc1ccc(/C=C2/C(=O)N(Cc3ccccc3)N=C2C)cc1	-	-	.
Cc1ccc(S(=O)(=O)NCC(=O)OC2CCOC2=O)cc1 (centres undefined)	-	-	.
COc1ccc(S(=O)(=O)Nc2cccc(S(=O)(=O)N3CCCCCC3)c2)cc1	-	-	.
N#Cc1nc(N2CCCC2)nc(N2CCCC2)n1	7.9µM	5µM	5.6µM
O=C(NCCc1nc2ccccc2n1CCCOc1ccc2ccccc2c1)C1CCCCC1	.	.	10µM
CC(=O)COC(=O)CNC(=O)c1ccc(Br)cc1	-	-	.
COc1ccc(S(=O)(=O)c2c(SC)nn(Cc3ccccc3C)c2NC(C)=O)cc1	-	-	.
C[C@@H](C(=O)Nc1ccc2ccccc2c1)[C@@H]1C[C@@]1(C)[C@@H](NC(=O)c1ccncc1Cl)c1ccccc1	-	?	.
CNC(=O)C1CCC(Cn2c(=O)c3sccc3n(CC(=O)NCc3ccc(F)cc3)c2=O)CC1 (centres undefined)	-	-	.
SMILES	Cruzain Triton	Cruzain inh noDet	Papain inh
COc1ccccc1NC(=O)N1CCOc2ccccc21	-	-	.
O=[N+]([O-])c1ccccc1S(=O)(=O)NCC1CCC(CNCC2CCc3ccccc3C2)CC1 (centres undefined)	-	-	-
CC(C)CNc1nc(C#N)nc(Nc2ccccc2)n1	.	.	1.26µM
CCC(C)n1c(=N)c(C(=O)NC2CCCCC2)cc2c(=O)n3ccccc3nc21 (centres undefined)	-	?	.
N#Cc1ccc(OC(=O)c2ccc(N=C(N)N)cc2)cc1	-	-	.
CN(C)c1ccc(NC(=O)/C=C/c2ccccc2Cl)cc1	-	-	.
Cc1cc(C(=O)CN2C(=O)NC(c3ccccc3)(c3ccccc3)C2=O)c(C)n1Cc1ccco1	-	?	.
Cc1ccc(NC(=O)c2sc3ccccc3c2Cl)cc1	-	-	.
CC(C)Nc1nc(C#N)nc(Nc2ccccc2)n1	.	.	2.24µM
CCCN(CC1CC1)c1nc(N)c(C#N)c(CC#N)c1C#N	-	-	.
Cc1nn(CC(=O)NC(C)c2ccccc2)c(=O)c2cc3occc3n12 (centres undefined)	-	-	.
CCN(CC)S(=O)(=O)c1ccc(C(=O)NC2CC(=O)N(c3ccc(OC)c(OC)c3)C2)cc1 (centres undefined)	-	?	.
CCCn1c(CNC(=O)c2cccs2)nc2ccccc21	-	-	.
COc1ccc(C(=O)COC(=O)CNC(=O)C2CCCCC2)c(OC)c1	3.98µM	6.31µM	-
O=C(CNC(=O)c1ccccc1)N[C@@H](C(=O)Nc1cc(C(F)(F)F)ccc1Cl)c1ccccc1	.	.	-
CNc1nc(C#N)nc(Nc2ccccc2)n1	.	.	2.24µM
N#Cc1nc(Nc2cccc([N+](=O)[O-])c2)nc(NC2CCCC2)n1	.	.	2.8µM
CCCNc1nc(N2CCOCC2)nc(N2CCOCC2)n1	-	-	.
O=C(COC(=O)CNC(=O)C1CCCCC1)Nc1ccc2ccccc2c1	4.5µM	7.9µM	-
COc1ccc2c(c1)C1=NN(/C(C)=C/C(C)=O)C(c3ccc(F)cc3)C1CC2 (centres undefined)	-	-	.
COc1cccc(Cn2c(=O)n(-c3ccccc3C)c(=O)c3c2c2cc(C)ccc2n3C)c1	-	-	.
